S2 tox = reduces viability in counter-screen for ATXN expression inhibitors. Potency, µM (series often up to 56.7 µM), usual class: cytotoxic. 400,000 tested, 0.49% active. S2 cells (HEK-293 line with an ATXN2-luciferase reporter) viability, CellTiter-Fluor protease fluorescence, 24 h. AID 651635; note: nearly all actives have a fitted effect of over 40% in size
ATXN2 expr inh = inhibitors of ATXN2 expression. HEK-293 ATXN2-luciferase reporter, luminescence, 24 h. Potency, µM (series often up to 57 µM), inactives show top-dose activity change, negative = inhibition, usual class: inhibitors. 360,000 tested, 0.72% active; note: % is set by controls: 0 for no effect and ±100 for the full control effect; nearly all actives have a fitted effect of over 55% in size
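qHTS (up to 57 uM final) was run with 24 h compound exposure of reporter cells at 37 °C. Each well was multiplexed: SteadyGlo luminescence measured ATXN2-luciferase expression after a fluorogenic Gly-Phe-AFC viability readout (25 uM final).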
HepG2 viability = HepG2 cytotoxicity, counter-screen for TGF-b inhibitors. HepG2 CAGA-GFP viability, ATP luminescence, 18 h. Potency, µM (top dose mostly 46.1 µM), for the others: at the top dose activity change, negative = cytotoxicity, usual class: cytotoxic. 410,000 tested, 0.76% active
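CellTiter-Glo luminescence gave cytotoxicity after 18 hours at 37 degrees C. The cells were HepG2 CAGA-GFP in 1% FBS DMEM, stimulated with 500 pg/mL TGF-beta after compound addition. %Activity was normalised to no-cell wells (complete cell-killing) and DMSO (no toxicity), and curves were fitted and classified.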
GLP1R inv ag = acts as inverse agonist at human GLP-1 receptor. HEK293 GLP-1R CRE-luciferase, luminescence, 24 h; GLP-1R form is constitutively active. 410,000 tested, 1.6% active. Potency, µM (highest dose often 38.3 µM), for inactives: at the top dose activity change, negative = inhibition, hits mostly inhibitors; note: % is set by controls: 0 for no effect and ±100 for the full control effect; nearly all actives have a fitted effect of over 55% in size
Target sequence (P43220 whole entry, looked up): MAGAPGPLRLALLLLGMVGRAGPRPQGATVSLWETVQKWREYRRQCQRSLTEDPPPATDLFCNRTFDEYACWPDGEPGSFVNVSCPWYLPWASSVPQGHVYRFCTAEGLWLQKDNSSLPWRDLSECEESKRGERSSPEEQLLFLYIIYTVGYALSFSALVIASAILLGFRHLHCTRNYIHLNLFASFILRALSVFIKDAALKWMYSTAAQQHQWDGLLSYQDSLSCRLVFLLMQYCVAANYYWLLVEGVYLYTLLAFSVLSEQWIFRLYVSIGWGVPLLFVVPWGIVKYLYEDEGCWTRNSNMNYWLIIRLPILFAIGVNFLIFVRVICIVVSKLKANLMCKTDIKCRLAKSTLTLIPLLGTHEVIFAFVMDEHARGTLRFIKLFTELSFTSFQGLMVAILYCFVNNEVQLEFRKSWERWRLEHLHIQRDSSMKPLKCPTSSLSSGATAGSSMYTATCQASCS
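Constitutively active GLP-1R drives a cAMP-responsive luciferase in stably transfected HEK293 cells; test compounds are added after overnight (12 h) attachment and left 24 hr, and signal loss in luminescence marks inhibition.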
TGFb inhibitor = inhibitors of TGF-b signaling; HepG2 CAGA-GFP TGF-b/SMAD3 reporter, GFP fluorescence, 18 h; TGF-beta stimulated, 500 pg/mL final; Potency, µM (titrated, usually from 46.1 µM), inactives show at the top dose activity, negative = inhibition, actives largely listed as inhibitors; 410,000 tested, 1.2% active; AID 588855; note: % is set by controls: 0 for no effect and ±100 for the full control effect; nearly all actives have a fitted effect of over 65% in size
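HEPG2 CAGA-GFP, 1000 cells/well; 2 h settle, 37 C; cpd via pin tool; TGF-b 500 pg/mL final; 18 h, 37 C; GFP imaging ex488/em500-530; %Activity normalised to -TGF-b and +DMSO controls; CRC fit, curve class.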
GLP-1R agonist = GLP-1 receptor (human) agonism; P43220; HEK293 GLP-1R CRE-luciferase, luminescence, 4-6 h; cells express a hypersensitive GLP-1R form; Potency, µM (titrated, usually from 45.6 µM), for the others: at the top dose activation, usual class: activators; 380,000 tested, 0.007% active; AID 624172; note: % of control where 0% means no effect
* hit, by the source's call; i = inactive; ? = inconclusive; · = no result given; ! = not confirmed by another sample; [ ] = dose if it differs, or a comment. Hits are enriched below; roughly 3.7% of the tested compounds scored in any of these assays. Calls come from the whole dose curve; as a rule, active = well fitted curve in the direction sought with a large enough effect; inconclusive = small, poorly fitted or top-dose-only effect, or another doubt; inactive = no such curve, though single readings can be large; an effect the other way counts as inactive or inconclusive. Potency is the fitted concentration of half-maximal effect.

SMILES	S2 tox	ATXN2 expr inh	HepG2 viability	GLP1R inv ag	TGFb inhibitor	GLP-1R agonist
Cc1cnc(/C=C/c2ccc(N(C)C)cc2)cn1	·	·	-28%	·	-27%	·
COC(=O)C(Cc1c[nH]c2ccccc12)NC(=O)COc1ccc(Cl)cc1Cl (stereo not drawn)	·	·	-63%	?	11µM*	·
Clc1ccc(-c2cn3nc4c(nc3n2)CCCC4)cc1	·	14µM*	-1%	6.3µM*	5%	-19%
O=C(CS(=O)Cc1ccco1)NC/C=C\COc1cc(CN2CCCCC2)ccn1 (stereo not drawn)	i	6%	·	·	·	·
O=C1CC(N(CCc2ccccc2)C(=S)Nc2ccccc2)C(=O)N1c1ccc(F)cc1 (stereo not drawn)	i	-15%	-100%	4.5µM*	?	0%
COc1ccccc1-c1cc(C(F)(F)F)nc(S(=O)(=O)CCCC(=O)O)n1	?	?	-46%	0%	18µM*	0%
N#C/C(=C\c1ccc(OCc2ccc(C(=O)O)cc2)cc1)C(=O)N1CCOCC1	i	8.9µM*	-20%	1µM*	-14%	-4%
Nc1nc2c(nc(N3CCOCC3)n2COCCO)c(=O)[nH]1	·	·	-6%	·	8%	·
Cc1oc(-c2ccccc2NC(=O)C2CCCO2)nc1CNC(=O)c1[nH]c2c(C)ccc(C)c2c1C (stereo not drawn)	i	·	·	·	·	·
NC(=S)NN=C1CSSC1	i	·	11µM*	?	10µM*	1%
CCCc1ccc(C(=O)O)cc1	·	·	·	·	·	6%
Cc1cccc(NNC(=S)Nc2ccccc2)c1	?	·	-3%	5.6µM*	?	-1%
COc1cc(OC)c(NC(=O)c2ccc3c(Cl)c4c(nc3c2)CCCC4)cc1Cl	i	13%	8%	11%	1%	1%
O=C(Nc1cccc(-c2nnc(-c3ccco3)o2)c1)C(c1ccccc1)c1ccccc1	i	1%	-8%	8.9µM*	1%	-2%
CC1(C)OC(=O)C2(Cc3cc([N+](=O)[O-])ccc3N3CCCCC32)C(=O)O1 (stereo not drawn)	·	·	6%	·	0%	·
COc1ccccc1N(C)c1cc2c(c3c1ccn3C)C1CCC2O1 (stereo not drawn)	?	-35%	-48%	?	16µM*	0%
O=C(Nc1ccccc1)C1C2CCC3C(CCC21)C3(Cl)Cl (stereo not drawn)	i	-10%	-12%	6.3µM*	-7%	-4%
CC(C)(C)OC(=O)NS(=O)(=O)NOCc1ccccc1	·	·	-27%	·	-17%	·
O=C(NN=c1c(=O)c2ccccc2c1=O)c1ccccc1	i	-15%	16µM*	7%	11µM*	-2%
CCOC(=O)c1cnc(-n2nc(C)cc2C)nc1Nc1ccc(N(C)C)cc1	i	?	-18%	1.6µM*	-3%	6%
COC(=O)c1cccc(C#CC(NP(=O)(c2ccccc2)c2ccccc2)c2ccccc2)c1 (stereo not drawn)	?	?	-41%	?	?	-5%
O=[N+]([O-])c1ccc(NC(c2ccccc2)c2ccc3cccnc3c2O)cc1 (stereo not drawn)	i	2.8µM*	-1%	?	-7%	5%
O=C(Nc1cn[nH]c1-c1nc2ccc(CN3CCOCC3)cc2[nH]1)NC1CC1	·	5.4µM*	·	·	·	·
CC12CCC(=O)C=C1CCC1C2CCC2(C)C1CCC2(O)C(=O)CO (stereo not drawn)	i	1%	-5%	4%	3%	19%
COc1ccc2c(C(=S)N(C)CC(=O)O)cccc2c1C(F)(F)F	·	·	·	·	·	-4%
SMILES	S2 tox	ATXN2 expr inh	HepG2 viability	GLP1R inv ag	TGFb inhibitor	GLP-1R agonist
Cn1cc(C(N)=O)c2ccccc21	i	2%	-4%	-10%	5%	-1%
O=C(/C=C\c1ccccc1)NCC(=O)N/N=C/c1ccc(O)cc1O	i	18µM*	-14%	?	-2%	6%
Cc1cccn2c(=O)c(/C=C(\C#N)c3nc4ccccc4n3C)c(Oc3ccc(Br)cc3)nc12	i	-9%	10%	-1%	11%	·
COc1cc(OC)cc(-c2c(-c3ccc(F)cc3)c3cc(-c4cnc(OC)nc4)ccc3n2C)c1	i	8%	-2%	19%	-6%	4%
c1ccc(-c2ccc(-c3nc(-c4ccccn4)no3)cc2)cc1	i	?	7.1µM*	-11%	-6%	-12%
CCCC(C(=O)NCc1ccco1)N(C(=O)CNS(=O)(=O)c1ccc(Cl)cc1)C1CCCC1 (stereo not drawn)	?	-6%	1%	10µM*	?	-20%
Fc1ccccc1CSc1ncnc2c1ncn2C1CCCCO1 (stereo not drawn)	i	17%	-8%	?	-2%	15%
COc1cccc(NS(=O)(=O)c2ccc3[nH]c4c(c3c2)CCCCCC4)c1	i	-23%	13µM*	?	?	·
CC1CCCN(c2ncnc3c2cnn3-c2ccccc2)C1 (stereo not drawn)	i	?	-28%	?	15%	-3%
Cc1ccc(NC(=O)CCC(=O)c2cccs2)nc1	i	12%	7%	13%	2%	-26%
COc1ccc(-n2c(CCC(=O)O)ccc2-c2ccccc2)c(OC)c1	i	46%	-2%	?	5%	·
C=C1CCN(C(Cc2ccccc2)C(=O)Nc2ccc(OC)cc2)S(=O)(=O)c2ccccc21 (stereo not drawn)	·	·	-7%	·	-7%	·
COc1ccc(OC)c(NC(=O)CC2SC(=Nc3ccc(F)cc3)N(CCC3=CCCCC3)C2=O)c1 (stereo not drawn)	i	6%	11%	4.5µM*	-19%	10%
CCCC[C@@H](CNC)NC[C@H](NCCCCC1CCCCC1)C(C)C	?	25µM*	-99%	?	?	-2%
CCc1nn(C(C)C(=O)N2CCN(c3cccc(C(F)(F)F)c3)CC2)c(=O)c2cc3occc3n12 (stereo not drawn)	i	8%	-2%	16%	-15%	·
CCOC(=O)[C@H]1[C@H]2COc3ccc(Cl)cc3[C@@H]2N2C(=O)c3cc(F)c(F)cc3NC(=O)[C@@]12C	i	-27%	-1%	10µM*	-17%	3%
Cc1ccc(NS(=O)(=O)c2ccc3[nH]c4c(c3c2)CCCCC4)cc1	?	?	-104%	11µM*	?	·
O=C(NC(NC(=S)Nc1ccc(Cl)c(Cl)c1)C(Cl)(Cl)Cl)c1ccco1 (stereo not drawn)	i	?	-43%	3.5µM*	?	-37%

Screening data: PubChem BioAssay, National Center for Advancing Translational Sciences (NCATS)
